# Experimental data published in PubChem BioAssay (NCATS).
# Several values for one entry are separate records, joined by “and”; a condition that tells them apart may be missing. Equal entries are not always repeated. A number with no mark means an inactive call. Inconclusive results are not listed. Where a call stands in place of a potency, no number is given. Activity calls are given as the source filed them. Unless noted, calls come from the whole dose curve; as a rule, active = well fitted curve in the direction sought with a large enough effect; inconclusive = small, poorly fitted or top-dose-only effect, or another doubt; inactive = no such curve, though single readings can be large; an effect the other way counts as inactive or inconclusive.
# Experiments:
# [1] = molecular target: Protein phosphatase 1D (Homo sapiens) (UniProt O15297); experiment: RapidFire Mass Spectrometry qHTS Assay for Modulators of WT P53-Induced Phosphatase 1 (WIP1) (AID 1347424);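 note: amount of dephosphorylated VEPPL-S-QETFS peptide product formed by WIP1; series mostly up to about 63 µM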
# In short: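 10 nM WIP1 + cpd, 1 h RT; + 2 uM VEPPL-pS-QETFS, 5 min RT; stop 0.5% formic acid; labelled product standard 1 uM; RapidFire MS. Buffer 50 mM Tris pH 7.5, 30 mM MgCl2, 1 mM TCEP.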
# [2] = molecular target: Protein phosphatase 1D (Homo sapiens) (UniProt O15297); experiment: Rhodamine-PBP qHTS Assay for Modulators of WT P53-Induced Phosphatase 1 (WIP1) (AID 1347425)
# In short: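 WIP1 (5 nM final) was preincubated with compound for 1 hour at room temperature. It then dephosphorylated 10 uM VEPPL-pS-QETFS peptide in Tris-HCl pH 7.5 with 30 mM MgCl2. Released Pi was detected by 10 uM Rh-PBP fluorescence (ex 525/em 598 nm) read at 1-min intervals for 11 min, as delta f1 - f0.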
# [3] = Primary qHTS for inhibitors of La Crosse Virus (LACV) - induced cell death in SH-SY5Y cells (AID 1508616);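 note: top concentration of the series differs between compounds; higher means more rescue of cells from virus-induced death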
# In short: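 SH-SY5Y cells (6000/well) plated 24 h, then given compounds by pin transfer and LACV at 0.01 MOI for 6 days at 37C. Viability measured by ATPLite luminescence, normalized to infected DMSO and uninfected DMSO.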
# [4] = molecular target: Calcium and integrin-binding protein 1 (Homo sapiens) (UniProt Q99828); experiment: Primary qHTS for Identification of Calcium Integrin Binding Protein 1 (CIB1) Competitor (AID 1508620);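 note: GST tagged CIB1 binding a fluorescein labelled alphaIIb integrin peptide tracer; top concentration of the series differs between compounds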
# In short: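 CIB1-GST (1 uM final) and compound incubated 15 min at room temperature before adding FITC-alphaIIb peptide tracer (100 nM final). Competition for binding read by fluorescence polarization (ex 480, em 540) after another 15 min at room temperature.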
# [5] = Primary qHTS for small molecule stabilizers of the endoplasmic reticulum resident proteome: Secreted ER Calcium Modulated Protein (SERCaMP) assay (AID 1508630)
# In short: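 GLuc-SERCaMP-expressing SH-SY5Y cells, pretreated 16 h with compound, are challenged with thapsigargin to empty ER calcium stores; after 4 h, coelenterazine is added directly to the medium and luminescence is imaged.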
# [6] = A High-Content qHTS Against Drug Library for the Identification of Small Molecules that Inhibit DYT1 Early Onset Primary Dystonia-Associated Cell Pathology (AID 1645839; calls by dose curve; note: potency is the fitted concentration of half-maximal effect)
# In short: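 In this high-content image screen, delE TorsinA mislocalization in inducible Flp-In 293 cells is scored as %pathology, with cell count serving as the counterscreen. Compound exposure lasts 48 h under tetracycline induction in reduced-serum medium.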
# [7] = molecular target: Cytochrome P450 2D6 (Homo sapiens) (UniProt P10635); experiment: Cytochrome P450 family 2 subfamily D member 6 (CYP2D6) small molecule antagonists: luciferase biochemical (cell-free) qHTS assay (AID 1645840; active = well fitted curve in the direction sought with a large enough effect in the repeat runs; an effect the other way counts as inactive or inconclusive; note: nearly all actives have a fitted effect of over 55% in size; note: potency is the fitted concentration of half-maximal effect)
# In short: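 P450-Glo luminescent screen: recombinant CYP2D6 enzyme–proluciferin substrate mix preincubated with compound 10 min at room temperature, then NADPH regeneration added for 1 h at room temperature. Detection reagent added for 20 min; luciferin light read as relative luminescence units.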
# [8] = molecular target: Cytochrome P450 2C9 (Homo sapiens) (UniProt P11712); experiment: Cytochrome P450 family 2 subfamily C member 9 (CYP2C9) small molecule antagonists: luciferase biochemical (cell-free) qHTS assay (AID 1645842; active = well fitted curve in the direction sought with a large enough effect in the repeat runs; an effect the other way counts as inactive or inconclusive; note: nearly all actives have a fitted effect of over 55% in size; note: potency is the fitted concentration of half-maximal effect)
# In short: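 Luminescence, after 20 min with luciferin detection reagent, reflected CYP2C9 turnover during a 1 h NADPH-driven reaction at 37C. Enzyme-substrate mix contained 0.4% bovine serum albumin and was preincubated with compound 10 min at room temperature.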
# [9] = Confirmatory qHTS for small molecule stabilizers of the endoplasmic reticulum resident proteome: Secreted ER Calcium Modulated Protein (SERCaMP) assay (AID 1508628); note: potency is the fitted concentration of half-maximal effect; nearly all actives have a fitted effect of over 40% in size
# In short: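 SH-SY5Y cells stably expressing GLuc-SERCaMP, treated 16 h with compound (primary 1.53, 7.67, 38.3 uM; confirmation 11 concentrations, up to 76.6 uM), then 100 nM thapsigargin for 4 h. Secreted Gaussia luciferase in medium read by coelenterazine luminescence.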
# [10] = qHTS to identify inhibitors of the type 1 interferon - major histocompatibility complex class I in skeletal muscle: primary screen against the NCATS Mechanism Interrogation Plate v5.0 (MIPE) Libary (AID 1347411); note: nearly all actives have a fitted effect of over 65% in size
# In short: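 Immortalized human myoblasts (C25cl48) with HiBit knocked into endogenous HLA-B*08:01 were stimulated with 4 ng/ml IFN-beta and given compounds in 11-point 1:3 titration from 46 uM. After 24 h at 37 C, lytic HiBiT luminescence was read.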
# [11] = Validation qHTS assay for inhibitors of Activation Induced Cytidine Deaminase (AID): UDG Counterscreen signal (AID 1347427)
# In short: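 Counterscreen read of UDG activity (2 U/mL, 4/3x) in the FRET deamination format with AID (1 uM, 4/3x), DJC20/DJC23 substrates (250 nM, 4x), 4 h at room temperature. NaOH stop, fluorescence at 560 ex/665 em.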
# [12] = molecular target: Single-stranded DNA cytosine deaminase (Homo sapiens) (UniProt Q9GZX7); experiment: Validation qHTS assay for inhibitors of Activation Induced Cytidine Deaminase (AID): AID signal (AID 1347429)
# In short: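 FRET deamination assay: 1 uM AID (4/3x stock) with UDG, compound up to 114 uM, then 250 nM DJC20/DJC23 substrate (4x stock) for 4 hr at room temperature. NaOH added, 30 min; fluorescence read 540/590 nm.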
# Cytochrome P450 2D6 (Homo sapiens), sequence (P10635 whole entry, looked up): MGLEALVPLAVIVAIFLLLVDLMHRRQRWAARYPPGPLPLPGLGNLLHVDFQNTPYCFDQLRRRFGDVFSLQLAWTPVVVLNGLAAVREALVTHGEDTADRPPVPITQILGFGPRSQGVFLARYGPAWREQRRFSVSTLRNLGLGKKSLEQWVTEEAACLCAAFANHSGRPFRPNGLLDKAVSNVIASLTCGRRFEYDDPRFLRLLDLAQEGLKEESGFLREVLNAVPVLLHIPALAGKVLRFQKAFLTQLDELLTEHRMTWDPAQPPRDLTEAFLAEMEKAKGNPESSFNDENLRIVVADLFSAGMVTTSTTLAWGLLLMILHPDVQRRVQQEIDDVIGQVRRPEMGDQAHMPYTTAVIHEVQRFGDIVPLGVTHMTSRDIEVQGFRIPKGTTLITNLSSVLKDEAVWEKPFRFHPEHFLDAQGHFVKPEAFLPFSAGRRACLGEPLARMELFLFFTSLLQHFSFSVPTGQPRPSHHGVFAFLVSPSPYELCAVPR
# Calcium and integrin-binding protein 1 (Homo sapiens), sequence (Q99828 whole entry, looked up): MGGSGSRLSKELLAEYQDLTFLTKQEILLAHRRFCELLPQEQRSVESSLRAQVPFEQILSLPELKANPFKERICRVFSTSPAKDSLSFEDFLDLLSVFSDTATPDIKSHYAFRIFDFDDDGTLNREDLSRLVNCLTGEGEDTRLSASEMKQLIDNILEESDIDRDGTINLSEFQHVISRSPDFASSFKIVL
# Cytochrome P450 2C9 (Homo sapiens), sequence (P11712 whole entry, looked up): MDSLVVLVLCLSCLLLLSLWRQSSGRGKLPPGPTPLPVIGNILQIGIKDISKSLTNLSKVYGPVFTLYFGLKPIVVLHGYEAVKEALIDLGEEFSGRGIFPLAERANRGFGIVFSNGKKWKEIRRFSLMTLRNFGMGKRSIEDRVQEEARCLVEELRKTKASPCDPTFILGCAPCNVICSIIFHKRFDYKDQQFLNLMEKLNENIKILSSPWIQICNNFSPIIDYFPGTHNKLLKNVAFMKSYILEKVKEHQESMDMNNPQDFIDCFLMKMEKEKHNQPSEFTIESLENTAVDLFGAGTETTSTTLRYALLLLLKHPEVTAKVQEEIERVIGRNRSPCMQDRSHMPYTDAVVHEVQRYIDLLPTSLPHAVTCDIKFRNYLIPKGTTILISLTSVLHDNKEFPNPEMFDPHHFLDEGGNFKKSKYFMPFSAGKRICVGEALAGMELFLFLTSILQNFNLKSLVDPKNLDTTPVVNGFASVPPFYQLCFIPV
# Protein phosphatase 1D (Homo sapiens), sequence (O15297 whole entry, looked up): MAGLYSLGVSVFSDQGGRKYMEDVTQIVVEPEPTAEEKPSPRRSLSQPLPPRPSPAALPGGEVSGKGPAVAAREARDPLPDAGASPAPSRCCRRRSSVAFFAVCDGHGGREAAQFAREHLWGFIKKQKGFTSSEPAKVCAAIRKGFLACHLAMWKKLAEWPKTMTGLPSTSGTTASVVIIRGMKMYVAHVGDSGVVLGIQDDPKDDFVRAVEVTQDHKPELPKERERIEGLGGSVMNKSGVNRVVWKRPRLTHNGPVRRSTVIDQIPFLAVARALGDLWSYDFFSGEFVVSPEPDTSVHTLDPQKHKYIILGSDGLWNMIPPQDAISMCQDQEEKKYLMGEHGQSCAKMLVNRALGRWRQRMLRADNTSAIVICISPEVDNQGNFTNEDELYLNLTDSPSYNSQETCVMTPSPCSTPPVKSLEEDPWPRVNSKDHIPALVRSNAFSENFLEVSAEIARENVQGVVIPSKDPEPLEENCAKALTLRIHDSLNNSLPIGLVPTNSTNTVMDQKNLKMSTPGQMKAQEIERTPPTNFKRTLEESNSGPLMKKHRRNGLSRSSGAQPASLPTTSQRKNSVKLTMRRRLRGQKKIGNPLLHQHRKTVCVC
# Single-stranded DNA cytosine deaminase (Homo sapiens), sequence (Q9GZX7 whole entry, looked up): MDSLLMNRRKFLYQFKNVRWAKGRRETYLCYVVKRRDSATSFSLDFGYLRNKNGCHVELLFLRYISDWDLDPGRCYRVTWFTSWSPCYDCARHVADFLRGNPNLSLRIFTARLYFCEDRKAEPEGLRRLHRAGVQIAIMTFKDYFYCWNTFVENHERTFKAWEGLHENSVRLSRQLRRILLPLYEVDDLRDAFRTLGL
smiles,measurement,setting,value
c1ccc(CCNc2nc(-c3ccccc3)cs2)cc1,Potency,[1],inactive
same,outcome,[2],inactive
same,Potency,[3],inactive
same,Potency,[4],inactive
same,Potency,[5],inactive
same,Potency,[6],inactive
same,Potency,[7],5.49 µM (active)
same,Potency,[8],5.49 µM (active)
CCCCCCCC/C=C/C(=O)O,Potency,[1],inactive
same,outcome,[2],inactive
same,Potency,[3],inactive
same,Potency,[4],inactive
same,Potency,[5],inactive
same,Potency,[6],inactive
same,Potency,[7],inactive
same,Potency,[8],inactive
CCCCCCCCCCCCCCCCCC(=O)O,Potency,[1],inactive
same,outcome,[2],inactive
same,Potency,[3],inactive
same,Potency,[6],inactive
CCCCCCOc1ccccc1C(N)=O,Potency,[1],inactive
same,outcome,[2],inactive
same,Potency,[3],inactive
same,Potency,[4],inactive
same,Potency,[5],inactive
same,Potency,[6],inactive
same,Potency,[8],8.71 µM (active)
COC(=O)C1=C(C)NC(C)=C(C(=O)OCC(C)=O)C1c1ccccc1[N+](=O)[O-] (configuration not stated),Potency,[1],inactive
same,outcome,[2],inactive
same,Potency,[3],inactive
same,Potency,[5],inactive
same,Potency,[6],inactive
same,Potency,[8],8.71 µM (active)
Cc1c(Nc2ncccc2C(=O)O)cccc1C(F)(F)F,Potency,[1],inactive
same,outcome,[2],inactive
same,Potency,[3],inactive
same,Potency,[5],inactive
same,Potency,[7],inactive
same,Potency,[8],inactive
C#C[C@]1(O)CC[C@H]2[C@@H]3CCc4cc(O)ccc4[C@H]3CC[C@@]21C,Potency,[1],inactive
same,outcome,[2],inactive
same,Potency,[5],inactive
same,Potency,[7],inactive
Cc1c(C(=O)O)c(O)cc2c1C(=O)c1c(O)c([C@@H]3O[C@H](CO)[C@@H](O)[C@H](O)[C@H]3O)c(O)c(O)c1C2=O,Potency,[1],inactive
same,outcome,[2],inactive
same,Potency,[3],inactive
same,Potency,[9],44.7 µM (active)
same,Potency,[6],inactive
same,Potency,[7],inactive
CC1(C)[C@@H](O)CC[C@]2(C)[C@H]3C(=O)C=C4[C@@H]5C[C@@](C)(C(=O)O)CC[C@]5(C)CC[C@@]4(C)[C@]3(C)CC[C@@H]12,Potency,[10],inactive
N#C/C(=C\c1ccc(O)c(O)c1)C(=O)NCc1ccccc1,Potency,[10],inactive
same,Potency,[11],inactive
same,Potency,[12],inactive
[O-][n+]1ccccc1SSc1cccc[n+]1[O-],Potency,[1],inactive
same,outcome,[2],inactive
same,Potency,[6],3.16 µM (active)
same,Potency,[7],1.34 µM (active)
same,Potency,[8],1.34 µM (active)
O=C(Nc1ccc(C(=O)O)c(O)c1)c1ccccc1,Potency,[1],inactive
same,outcome,[2],inactive
same,Potency,[3],inactive
same,Potency,[4],inactive
same,Potency,[5],inactive
same,Potency,[6],inactive
same,Potency,[7],13.8 µM (active)
COc1cc(CNC(=O)CCCC/C=C/C(C)C)ccc1O,Potency,[10],inactive
O=C(OCc1ccccc1)c1ccccc1,Potency,[1],inactive
same,outcome,[2],inactive
same,Potency,[3],inactive
same,Potency,[5],inactive
same,Potency,[6],inactive
same,Potency,[7],inactive
same,Potency,[8],inactive
C/C(=N\O)c1ccc(OCC(=O)N2CCCCC2)cc1,Potency,[1],inactive
same,outcome,[2],inactive
same,Potency,[3],inactive
same,Potency,[4],inactive
same,Potency,[5],inactive
same,Potency,[6],inactive
same,Potency,[7],inactive
same,Potency,[8],inactive
O=C(O)/C=C\C(=O)O,Potency,[1],inactive
same,outcome,[2],inactive
same,Potency,[3],inactive
same,Potency,[6],inactive
same,Potency,[7],inactive
same,Potency,[8],inactive
c1ccc2sc(SN3CCOCC3)nc2c1,Potency,[1],inactive
same,outcome,[2],inactive
same,Potency,[3],inactive
same,Potency,[5],inactive
same,Potency,[6],inactive
same,Potency,[7],inactive
same,Potency,[8],10.7 µM (active) and 15.5 µM (active)
C[N+]1(C)[C@@H]2CC(OC(=O)[C@H](CO)c3ccccc3)C[C@H]1[C@@H]1O[C@@H]12 (some centres not stated),Potency,[10],inactive
same,Potency,[1],inactive
same,outcome,[2],inactive
same,Potency,[3],inactive
same,Potency,[4],inactive
same,Potency,[5],inactive
same,Potency,[6],inactive
same,Potency,[7],inactive
C#CC1(O)CC[C@H]2[C@@H]3CCC4=CCCC[C@@H]4[C@H]3CC[C@@]21C (some centres not stated),Potency,[1],inactive
same,outcome,[2],inactive
same,Potency,[3],inactive
same,Potency,[4],inactive
same,Potency,[5],inactive
same,Potency,[8],1.74 µM (active)
CCCCCCCCCCCCOCCO,Potency,[1],inactive
same,outcome,[2],inactive
same,Potency,[3],inactive
same,Potency,[4],inactive
same,Potency,[6],inactive
same,Potency,[8],inactive
CCCCCCCCCCCCCCCC(=O)OC(C)C,Potency,[1],inactive
same,outcome,[2],inactive
same,Potency,[3],inactive
same,Potency,[4],inactive
same,Potency,[5],inactive
same,Potency,[6],inactive
same,Potency,[8],inactive
CCNC(=O)[C@H]1O[C@@H](n2cnc3c(N)nc(NCCc4ccc(CCC(=O)O)cc4)nc32)[C@H](O)[C@@H]1O,Potency,[10],inactive
same,Potency,[11],inactive
same,Potency,[12],inactive
same,Potency,[5],inactive
O=C(O)[C@H](CC(=O)N1C[C@H]2CCCC[C@H]2C1)Cc1ccccc1,Potency,[10],inactive
same,Potency,[4],inactive
same,Potency,[7],inactive
same,Potency,[8],inactive
CC(C(=O)O)c1ccc(C(=O)c2ccccc2)s1 (configuration not stated),Potency,[1],inactive
same,outcome,[2],inactive
same,Potency,[3],inactive
same,Potency,[6],inactive
same,Potency,[7],inactive
same,Potency,[8],15.5 µM (active)
CNC(=O)c1c(I)c(NC(=O)CCCCC(=O)Nc2c(I)c(C(=O)O)c(I)c(C(=O)NC)c2I)c(I)c(C(=O)O)c1I,Potency,[1],inactive
same,outcome,[2],inactive
same,Potency,[3],inactive
same,Potency,[5],inactive
same,Potency,[6],inactive
same,Potency,[7],inactive
same,Potency,[8],inactive
